Compound activity from PubChem BioAssay.
An excerpt weighted towards active compounds, which were near 2.4% of everything screened.
POLK inh: DNA polymerase kappa (human) inhibition; Q9UBT6; purified Pol kappa, fluorescent DNA synthesis assay, 10 min; Potency, µM (highest dose often 107 µM), for inactives: top-dose activity, negative = inhibition, hits mostly inhibitors; 400,000 tested, 0.53% active; AID 588579; further: on the % scale 0 is the no-effect control and ±100 the full control effect
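Readout: fluorescence, taken kinetically at 0 and 10 min. Conditions: 10 nM Pol kappa, 15 min RT compound preincubation, 50 nM substrate final. Controls: enzyme-free buffer wells.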
TDP1 block: blocks human tyrosyl-DNA phosphodiesterase 1. 350,000 tested, 0.28% active. Q9NUW8. AID 485290. Potency, µM (top dose mostly 130 µM), without a hit: top-dose activity change, negative = inhibition, usual class: inhibitors. recombinant TDP1, AlphaScreen DNA substrate cleavage; further: on the % scale 0 is the no-effect control and ±100 the full control effect; nearly all actives have a fitted effect of over 40% in size
Target sequence (Q9NUW8 whole entry, looked up): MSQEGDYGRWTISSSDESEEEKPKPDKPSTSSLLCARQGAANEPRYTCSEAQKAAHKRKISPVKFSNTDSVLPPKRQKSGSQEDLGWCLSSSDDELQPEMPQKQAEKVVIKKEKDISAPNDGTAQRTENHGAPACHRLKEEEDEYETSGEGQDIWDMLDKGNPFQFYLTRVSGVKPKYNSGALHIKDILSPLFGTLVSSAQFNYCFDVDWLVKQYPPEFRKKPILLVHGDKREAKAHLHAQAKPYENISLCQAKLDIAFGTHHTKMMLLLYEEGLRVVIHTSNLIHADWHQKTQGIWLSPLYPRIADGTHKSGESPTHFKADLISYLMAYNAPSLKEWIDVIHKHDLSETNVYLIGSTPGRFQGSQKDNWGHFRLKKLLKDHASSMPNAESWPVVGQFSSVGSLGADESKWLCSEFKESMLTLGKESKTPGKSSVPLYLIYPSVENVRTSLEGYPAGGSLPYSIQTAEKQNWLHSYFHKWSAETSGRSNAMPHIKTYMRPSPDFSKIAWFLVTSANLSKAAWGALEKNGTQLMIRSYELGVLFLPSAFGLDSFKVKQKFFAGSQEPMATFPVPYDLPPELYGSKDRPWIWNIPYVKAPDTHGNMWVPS
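Compounds were preincubated with Tdp1 (1 nM final) for 15 min at room temperature before substrate (15 nM final) started a 5 min reaction; beads (10 ug/ml final) were then added for 10 min before AlphaScreen detection.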
POLH inh: blocks human DNA polymerase eta activity; Q9Y253; recombinant Pol eta, fluorescent DNA replication assay; Potency, µM (top dose mostly 114 µM), inactives show top-dose activity change, negative = inhibition, usual class: inhibitors; 390,000 tested, 1.2% active; further: on the % scale 0 is the no-effect control and ±100 the full control effect
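Fluorescent replication assay: 50 nM final substrate added after a 15 min room-temperature compound preincubation with 10 nM enzyme. Signal taken at 0 min and again at 10 min.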
POLB inh: inhibitors of human DNA polymerase beta. 340,000 tested, 1.3% active. AID 485314. P06746. Potency, µM (doses to about 114 µM), for the others: at the top dose activity change, negative = inhibition, hits mostly inhibitors. Pol beta primer extension/strand displacement, fluorescence kinetic; further: on the % scale 0 is the no-effect control and ±100 the full control effect
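Kinetic readout of DNA synthesis with strand displacement by Pol beta. Compound and 10 nM enzyme sit 15 min at room temperature; 50 nM substrate starts the reaction, read immediately and at 10 min.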
POLI inh: inhibitors of human DNA polymerase iota; Q9UNA4; Pol iota fluorescent replication assay, 10 min; Potency, µM (series often up to 115 µM), inactives show at the highest dose activity, negative = inhibition, usual class: inhibitors; 390,000 tested, 1% active; AID 588590
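Fluorescent replication assay read twice, at 0 min and 10 min after adding 50 nM (final) substrate. Enzyme (10 nM) and compounds were first incubated 15 min at room temperature; enzyme-free buffer wells were negative controls.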
* marks the source's active call; other numbers are inactive results; ? = inconclusive; nt = not tested or not shown; [ ] = another dose, or the depositor's remark. The call rests on the fitted dose curve; in most records, active means well fitted curve in the direction sought with a large enough effect; inconclusive means small, poorly fitted or top-dose-only effect, or another doubt; inactive means no such curve, though single readings can be large; an effect the other way counts as inactive or inconclusive. Potency means the concentration at half of the fitted maximal effect.

SMILES	POLK inh	TDP1 block	POLH inh	POLB inh	POLI inh
Cc1ccc(C2C=C(c3ccccc3)Nc3nc(NS(=O)(=O)c4ccccc4)nn32)cc1 (stereo not drawn)	2%	2%	?	18%	-2%
Cn1cncc1C#Cc1c(C=O)n(C)c2ccccc12	-33%	56µM*	-18%	nt	?
CCc1nc2ccc(C(=O)O)cc2nc1CC	-2%	-2%	14µM*	-24%	-3%
N=C1/C(=C\c2ccc(OC(=O)c3ccc(F)cc3)cc2)C(=O)N=C2SC(N3CCOCC3)=NN12	8%	56µM*	3%	14%	-12%
C/C(=N/Nc1ccc(C(=O)O)cc1)c1ccc(O)c(O)c1O	-27%	?	?	22µM*	-13%
O=C(NCc1ccccc1)n1cc(P(=S)(c2ccccc2)c2ccccc2)c2ccccc21	nt	0%	nt	nt	nt
Cc1ccc(NC(=O)c2nc(S(C)(=O)=O)ncc2N(Cc2ccc(C(C)(C)C)cc2)Cc2ccco2)cc1C	-1%	2%	-4%	19%	8%
Cc1cccc(CNc2ccnc(-c3ccccc3CN(C)C)n2)c1	?	5%[56.1 µM]	nt	nt	nt
O=C(O)C(O)c1ccccc1 (stereo not drawn)	nt	7%	2%	-1%	-30%
CC(=O)Nc1ccc(S(=O)(=O)O)c2cc(S(=O)(=O)O)c(N=Nc3ccc(N=Nc4ccc(S(=O)(=O)O)cc4)c4ccc(S(=O)(=O)O)cc34)c(O)c12	1.4µM*	nt	nt	nt	3.2µM*
CCN1/C(=C/c2cccc[n+]2C)Sc2ccc(OC)cc21	-4%	nt	-12%	?	?
COc1ccc(N2CCN(C(=O)c3ccc(NC(=O)C4=CSCCO4)cc3)CC2)cc1	-23%	6%	-6%	-7%	35µM*
CC(C)(C)n1ncc2c(=O)n(Cc3ccccc3F)cnc21	9%	nt	nt	nt	14%
O=C(c1cc(-c2ccccc2)nc2ccccc12)N1CCOCC1	2%	0%	0%	1%	27%
Cc1cccc(Nc2ncccc2C(=O)O)c1C	6%[19.4 µM]	3%	-9%	1%	-20%
Cc1ccccc1CSc1nnc(NC(=O)Cc2cccs2)s1	-25%	3%	?	22µM*	101%
C/C=C(\C)C(=O)C[Si](C)(C)c1ccccc1	nt	7%	nt	nt	nt
COc1ccccc1C(=O)Nc1ccc2c(c1)C(=O)NC2=O	-16%	nt	-13%	56µM*	12%
C=CCn1c(SCC(=O)N2c3ccccc3Sc3ccccc32)nnc1-c1ccco1	-3%	nt	-20%	-21%	52%
CCOC(=O)c1sc(NC(=O)COc2ccccc2Cl)c(C(=O)OCC)c1C	-1%	8%[12.3 µM]	nt	3%	-16%
CCOC(=O)c1ccc(N2C(=O)c3n[nH]c(-c4ccco4)c3C2c2ccc(OCC)cc2)cc1 (stereo not drawn)	-14%	9%	-19%	?	-27%
NC(=O)c1ccc(NC(=O)COC(=O)c2ccc(Cl)nc2)cc1	-13%	nt	-1%	nt	-10%
COc1ccc(Nc2nn3c(=O)c4cc5c(cc4nc3s2)OCO5)c(OC)c1	-5%	-3%	?	3.5µM*	34%
CO/N=C(\C(=O)N[C@@H]1C(=O)N2C(C(=O)O)=C(CSc3nc(=O)c(O)nn3C)CSC12)c1csc(N)n1 (stereo partly drawn)	?	7.1µM*	11µM*	14µM*	25µM*
Cc1cn2c(=O)cc(COC(=O)c3cccc(NC(=O)COc4ccccc4Cl)c3)nc2s1	0%[60.1 µM]	4%	-19%	2%	-1%
SMILES	POLK inh	TDP1 block	POLH inh	POLB inh	POLI inh
Cc1[nH]c2ccccc2c1C(=O)COC(=O)C1CC(=O)N(Cc2ccco2)C1 (stereo not drawn)	-24%	6%	10%	-1%	-2%
COc1ccc(/C=C/C(=O)Nc2ccc3nc(N4CCC(C)CC4)cc(C)c3c2)cc1OC	-27%	6%	-24%	-24%	-24%
O=C(O)/C=C/C(=O)c1ccc(O)cc1	-19%	5%	3%	0%	18µM*
CCOC(=O)c1ccc(NC(=O)CC2Nc3cccc4cccc(c34)NC2=O)cc1 (stereo not drawn)	14µM*	8%	-20%	-3%	3.5µM*
CCOC(=O)C1CCN(C(=O)Cn2ncc3c4ccccc4n(Cc4ccc(F)cc4)c3c2=O)CC1	-7%	3%	1%	-3%	-3%
Cc1ccc(CNC(=O)c2nc(SCc3cccc(C)c3)ncc2Cl)cc1	-8%	5%	-14%	2%	13%
Cc1ccc(NC2=C(Cl)C(=O)c3ccccc3C2=O)cc1	-12%	3%	?	-4%[57.1 µM]	27%
O=c1[nH]c(S)c(/C=C2\C=Nc3ccccc32)s1	-9%	8%	40µM*	31%	72%
COc1ccc2c(C)nc(N/C(N)=N/S(=O)(=O)c3ccc(C)cc3)nc2c1	-11%	6%	-4%	0%	89µM*
O=C(CSc1ccccc1)Nc1ccc(-c2nc3ccccc3[nH]2)cc1	?	-4%	?	7.1µM*	?
Oc1ccc(Br)cc1C1C=C(c2ccc3c(c2)OCO3)NC(c2cccc(F)c2)N1 (stereo not drawn)	-5%	1%	nt	nt	?
COc1cccc(/C=N/Nc2nnc(C)n2N)c1O	-1%	nt	-20%	0%	4µM*
O=C(OCc1ccccc1)N1CCN(/[N+]([O-])=N/Oc2ccc([N+](=O)[O-])cc2[N+](=O)[O-])CC1	-2%	nt	nt	nt	26%
COc1c(Cl)cc(C(=O)NN)cc1Cl	-6%	5%	0%	-1%	55%
COc1ccc(C2C=C(c3ccccc3)Nc3nc(NS(=O)(=O)c4ccccc4)nn32)cc1 (stereo not drawn)	-10%	0%	89µM*	12%	18%
C=CC1=C(C(=O)O)N2C(=O)[C@@H](NC(=O)/C(=N\OCC(=O)O)c3csc(N)n3)[C@@H]2SC1	-12%[19.4 µM]	14µM*	nt	nt	nt
COc1ccc(-c2csc(NC(=O)CSc3nc4ccccc4c(=O)[nH]3)n2)cc1	?	79µM*	?	-29%	35µM*
O=C(NCc1ccco1)C1c2ccccc2Oc2ccccc21	?	nt	7.9µM*	18µM*	?
C=C1CCC(C)C(C)(CCC2=CCOC2=O)C/C=C\C=C/1C(=O)O (stereo not drawn)	?	nt	28µM*	2%	?
Cc1c(O)nc(SCC(=O)Nc2ccc3c4c(cccc24)CC3)n(-c2ccccc2)c1=O	-3%	3%	-15%	?	61%
CCOC(=O)C1=C(O)/C(=C/c2cn(CC(=O)NCC3CCCO3)c3ccccc23)SC1=Nc1ccc(C)cc1 (stereo not drawn)	-18%	nt	14µM*	nt	?
CCOC(=O)c1ccc(CC(=O)c2ccc(O)c(O)c2O)o1	1.6µM*	nt	?	1.1µM*	1µM*
COc1ccccc1NC(=O)CCSCCC(=O)Nc1ccccc1OC	-23%	-4%	?	56µM*	-12%
CC(/C=N/NC(=O)c1nnn(-c2nonc2N)c1CN(C)C)=C\c1ccco1	79µM*	-2%	-7%	0%	20µM*
COc1ccc(Cn2c(C(=O)O)c(CNC3CCCCCC3)c3ccc(OC)cc32)cc1	4%	0%	-13%	-1%	-5%
CC(C)(C)c1ccc(C(=O)N/C(=C\c2cccc([N+](=O)[O-])c2)C(=O)Nc2cccc(C(=O)O)c2)cc1	-10%	nt	22µM*	?	62%
C[C@H]1[C@@H](OC(=O)CCC(=O)O)OC2OC3(C)CC[C@H]4[C@H](C)CC[C@@H]1[C@@]24OO3 (stereo partly drawn)	5%[19.4 µM]	nt	nt	nt	nt
CCOC(=O)/C(C#N)=C\c1ccco1	-20%	nt	-8%	40µM*	?
